In the supplement of paper PMC8975748:

How the values were obtained:
[1] = tested on: Saccharomyces cerevisiae BY4741 SeMeCo community; test: z-score of prototroph abundance vs DMSO median; higher = larger share of this subpopulation than in DMSO controls; details: 10 µM; 24 h; SM minimal medium; subpopulation (auxotrophy): Prototroph
How it was run: (§1)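 A Saccharomyces cerevisiae BY4741 community carried four plasmids, each restoring one auxotrophy and encoding a distinct fluorescent protein. It was pre-grown overnight to OD600 1.0, diluted to 0.3, and 70 µl was added to 384-well plates acoustically predosed with library drugs (10 µM final), then grown 24 h in minimal SM medium. Cells were paraformaldehyde-fixed and imaged by automated confocal microscopy, with single-auxotroph fluorescent strains setting thresholds and autofluorescence correction. Each subpopulation's abundance was scored as a z-score against the vehicle-well median.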

[2] = tested on: Saccharomyces cerevisiae BY4741 SeMeCo community; test: z-score of subpopulation abundance vs DMSO median, subpopulation auxotrophic for M; higher = larger share of this subpopulation than in DMSO controls; details: 10 µM; 24 h; SM minimal medium; subpopulation (auxotrophy): M
How it was run: as §1

[3] = tested on: Saccharomyces cerevisiae BY4741 SeMeCo community; test: z-score of subpopulation abundance vs DMSO median, subpopulation auxotrophic for L; higher = larger share of this subpopulation than in DMSO controls; details: 10 µM; 24 h; SM minimal medium; subpopulation (auxotrophy): L
How it was run: as §1

[4] = tested on: Saccharomyces cerevisiae BY4741 SeMeCo community; test: z-score of subpopulation abundance vs DMSO median, subpopulation auxotrophic for U; higher = larger share of this subpopulation than in DMSO controls; details: 10 µM; 24 h; SM minimal medium; subpopulation (auxotrophy): U
How it was run: as §1

[5] = tested on: Saccharomyces cerevisiae BY4741 SeMeCo community; test: z-score of subpopulation abundance vs DMSO median, subpopulation auxotrophic for H; higher = larger share of this subpopulation than in DMSO controls; details: 10 µM; 24 h; SM minimal medium; subpopulation (auxotrophy): H
How it was run: as §1

[6] = tested on: Saccharomyces cerevisiae BY4741 SeMeCo community; test: z-score of subpopulation abundance vs DMSO median, subpopulation auxotrophic for LU; higher = larger share of this subpopulation than in DMSO controls; details: 10 µM; 24 h; SM minimal medium; subpopulation (auxotrophy): LU
How it was run: as §1

[7] = tested on: Saccharomyces cerevisiae BY4741 SeMeCo community; test: z-score of subpopulation abundance vs DMSO median, subpopulation auxotrophic for LM; higher = larger share of this subpopulation than in DMSO controls; details: 10 µM; 24 h; SM minimal medium; subpopulation (auxotrophy): LM
How it was run: as §1

[8] = tested on: Saccharomyces cerevisiae BY4741 SeMeCo community; test: z-score of subpopulation abundance vs DMSO median, subpopulation auxotrophic for HM; higher = larger share of this subpopulation than in DMSO controls; details: 10 µM; 24 h; SM minimal medium; subpopulation (auxotrophy): HM
How it was run: as §1

[9] = tested on: Saccharomyces cerevisiae BY4741 SeMeCo community; test: z-score of subpopulation abundance vs DMSO median, subpopulation auxotrophic for HU; higher = larger share of this subpopulation than in DMSO controls; details: 10 µM; 24 h; SM minimal medium; subpopulation (auxotrophy): HU
How it was run: as §1

[10] = tested on: Saccharomyces cerevisiae BY4741 SeMeCo community; test: z-score of subpopulation abundance vs DMSO median, subpopulation auxotrophic for UM; higher = larger share of this subpopulation than in DMSO controls; details: 10 µM; 24 h; SM minimal medium; subpopulation (auxotrophy): UM
How it was run: as §1

[11] = tested on: Saccharomyces cerevisiae BY4741 SeMeCo community; test: z-score of subpopulation abundance vs DMSO median, subpopulation auxotrophic for HL; higher = larger share of this subpopulation than in DMSO controls; details: 10 µM; 24 h; SM minimal medium; subpopulation (auxotrophy): HL
How it was run: as §1

[12] = tested on: Saccharomyces cerevisiae BY4741 SeMeCo community; test: z-score of subpopulation abundance vs DMSO median, subpopulation auxotrophic for HLU; higher = larger share of this subpopulation than in DMSO controls; details: 10 µM; 24 h; SM minimal medium; subpopulation (auxotrophy): HLU
How it was run: as §1

[13] = tested on: Saccharomyces cerevisiae BY4741 SeMeCo community; test: z-score of subpopulation abundance vs DMSO median, subpopulation auxotrophic for HLM; higher = larger share of this subpopulation than in DMSO controls; details: 10 µM; 24 h; SM minimal medium; subpopulation (auxotrophy): HLM
How it was run: as §1

[14] = tested on: Saccharomyces cerevisiae BY4741 SeMeCo community; test: z-score of subpopulation abundance vs DMSO median, subpopulation auxotrophic for HUM; higher = larger share of this subpopulation than in DMSO controls; details: 10 µM; 24 h; SM minimal medium; subpopulation (auxotrophy): HUM
How it was run: as §1

[15] = tested on: Saccharomyces cerevisiae BY4741 SeMeCo community; test: z-score of subpopulation abundance vs DMSO median, subpopulation auxotrophic for LUM; higher = larger share of this subpopulation than in DMSO controls; details: 10 µM; 24 h; SM minimal medium; subpopulation (auxotrophy): LUM
How it was run: as §1

[16] = tested on: Saccharomyces cerevisiae BY4741 SeMeCo community; test: z-score of subpopulation abundance vs DMSO median, subpopulation auxotrophic for HLUM; higher = larger share of this subpopulation than in DMSO controls; details: 10 µM; 24 h; SM minimal medium; subpopulation (auxotrophy): HLUM
How it was run: as §1

Compound | z-score of prototroph abundance [1] | z-score of subpopulation abundance [2] | z-score of subpopulation abundance [3] | z-score of subpopulation abundance [4] | z-score of subpopulation abundance [5] | z-score of subpopulation abundance [6] | z-score of subpopulation abundance [7] | z-score of subpopulation abundance [8] | z-score of subpopulation abundance [9] | z-score of subpopulation abundance [10] | z-score of subpopulation abundance [11] | z-score of subpopulation abundance [12] | z-score of subpopulation abundance [13] | z-score of subpopulation abundance [14] | z-score of subpopulation abundance [15] | z-score of subpopulation abundance [16]
CC(=O)OCC1=C(C(=O)O)N2C(=O)C(NC(=O)CSC(=NC(C)C)NC(C)C)C2SC1 (centres undefined) [Cefathiamidine] | 0.65 | -0.3 | -0.86 | 0.86 | -0.66 | -0.47 | -1.11 | -0.6 | -0.62 | 0.84 | -1.06 | -1.21 | -1.16 | 0.21 | -0.68 | -1.54
O=c1ccc2ccc(OCCCCN3CCN(c4cccc5sccc45)CC3)cc2[nH]1 [Brexpiprazole] | -0.62 | 0.05 | 0.33 | 0.84 |  | 0.27 | 0.35 | 0.35 | 1.54 | 1.41 | -0.02 | -0.45 | -0.13 | 0.25 | 1.05 | -0.98
CCN1CCCC1CNC(=O)c1cc(S(N)(=O)=O)ccc1OC (centres undefined) [Sulpiride] | 0.51 | 0.12 | 0.31 |  | -0.37 | -0.37 | -0.86 | -0.46 | -0.14 | -0.33 | -0.63 | -1.3 | 0.14 | -0.68 | 0.04 | 0.02
CSc1nc2cc(Cl)c(Oc3cccc(Cl)c3Cl)cc2[nH]1 [Triclabendazole] | 1.8 | -9.19 | -0.07 | -0.92 | 5.63 | 0.92 | -2.65 | -3.03 | 2.73 | -5.17 | 3.65 | 2.64 | 7.41 | -1.46 |  | 4.69
CC(=O)[O-].[K+] [Potassium acetate] | 0.52 | -0.39 | -0.45 | -0.46 | -0.01 | -0.01 | -0.98 | -0.29 |  |  | 0.08 | -0.71 | -0.9 | -0.43 | -0.06 | -0.44
C[C@@H](O)[C@H]1C(=O)N2C(C(=O)O)=C(S[C@@H]3CN[C@H](C(=O)N(C)C)C3)[C@H](C)[C@H]12 [Meropenem Trihydrate] |  | 0.89 | 0.38 | -0.82 | 1.09 | 0.63 | 0.14 | 1.13 | -0.59 |  | 0.55 | 0.91 | 0.4 | -0.48 | -0.3 | -0.25
O=c1[nH]cc(F)c(=O)[nH]1 [Fluorouracil (5-Fluoracil, 5-FU)] | -10.5 | -2.62 | -0.27 | 0.26 | 13.4 | 0.59 | 0.7 | 18.4 |  | 2.82 | 6.71 | 10.4 | 22.3 | 12.3 | 3.63 | 22.5
